Experimental findings from ChEMBL document CHEMBL2218924, “A broad activity screen in support of a chemogenomic map for kinase signalling research and drug discovery” (Biochem J, 2013) are described below.

Each structure is given as a SMILES string.

One may read the residual activity as the signal under treatment as a percentage of the control signal.

For assay [1], the target named is T1, Serine/threonine-protein kinase TBK1 (Homo sapiens) (UniProt Q9UHD2).
T1 sequence (whole entry): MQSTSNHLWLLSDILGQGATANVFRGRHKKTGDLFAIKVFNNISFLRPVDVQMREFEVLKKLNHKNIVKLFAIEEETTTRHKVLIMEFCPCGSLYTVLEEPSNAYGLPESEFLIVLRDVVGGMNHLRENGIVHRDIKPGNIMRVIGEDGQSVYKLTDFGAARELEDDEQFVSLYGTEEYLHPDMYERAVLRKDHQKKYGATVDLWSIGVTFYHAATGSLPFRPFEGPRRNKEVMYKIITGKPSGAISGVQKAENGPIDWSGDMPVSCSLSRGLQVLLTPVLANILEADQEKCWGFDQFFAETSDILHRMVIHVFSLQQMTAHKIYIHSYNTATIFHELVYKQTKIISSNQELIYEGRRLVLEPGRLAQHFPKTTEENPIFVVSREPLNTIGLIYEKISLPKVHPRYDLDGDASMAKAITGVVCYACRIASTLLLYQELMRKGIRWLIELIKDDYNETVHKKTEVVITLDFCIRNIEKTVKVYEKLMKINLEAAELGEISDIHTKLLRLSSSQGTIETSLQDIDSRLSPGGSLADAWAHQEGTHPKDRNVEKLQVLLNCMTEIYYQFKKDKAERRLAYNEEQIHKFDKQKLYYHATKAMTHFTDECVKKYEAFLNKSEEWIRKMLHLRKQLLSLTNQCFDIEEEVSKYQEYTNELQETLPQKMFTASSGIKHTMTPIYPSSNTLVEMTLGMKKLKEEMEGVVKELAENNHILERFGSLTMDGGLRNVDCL
The conditions noted are these: at 10 µM.

For assay [2], the target named is T2, TGF-beta receptor type-1 (Homo sapiens) (UniProt P36897).
T2 sequence (whole entry): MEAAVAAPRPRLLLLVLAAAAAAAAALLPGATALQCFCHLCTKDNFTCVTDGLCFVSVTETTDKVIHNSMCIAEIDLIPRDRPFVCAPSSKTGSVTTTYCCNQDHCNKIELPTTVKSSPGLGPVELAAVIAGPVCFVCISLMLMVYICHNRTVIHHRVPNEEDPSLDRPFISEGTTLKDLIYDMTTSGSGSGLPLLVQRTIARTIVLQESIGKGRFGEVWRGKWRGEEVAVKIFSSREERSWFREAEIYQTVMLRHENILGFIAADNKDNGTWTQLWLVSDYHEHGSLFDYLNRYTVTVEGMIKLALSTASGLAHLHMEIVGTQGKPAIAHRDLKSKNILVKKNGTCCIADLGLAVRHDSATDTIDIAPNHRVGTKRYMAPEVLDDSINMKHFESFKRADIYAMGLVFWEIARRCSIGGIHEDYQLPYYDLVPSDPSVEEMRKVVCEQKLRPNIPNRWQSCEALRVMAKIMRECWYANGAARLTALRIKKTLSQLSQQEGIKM
The note with it: at 1 µM.

The target in assay [3] is T2, TGF-beta receptor type-1 (Homo sapiens). The conditions noted are these: at 10 µM.
Assay [4] deals with Insulin-like growth factor 1 receptor (Homo sapiens) (UniProt P08069). The conditions noted are these: at 1 µM.
Assay [5] has the same target. The conditions noted are these: at 10 µM.
The target of assay [6] is T3, Inhibitor of nuclear factor kappa-B kinase subunit alpha (Homo sapiens) (UniProt O15111).
T3 sequence (whole entry): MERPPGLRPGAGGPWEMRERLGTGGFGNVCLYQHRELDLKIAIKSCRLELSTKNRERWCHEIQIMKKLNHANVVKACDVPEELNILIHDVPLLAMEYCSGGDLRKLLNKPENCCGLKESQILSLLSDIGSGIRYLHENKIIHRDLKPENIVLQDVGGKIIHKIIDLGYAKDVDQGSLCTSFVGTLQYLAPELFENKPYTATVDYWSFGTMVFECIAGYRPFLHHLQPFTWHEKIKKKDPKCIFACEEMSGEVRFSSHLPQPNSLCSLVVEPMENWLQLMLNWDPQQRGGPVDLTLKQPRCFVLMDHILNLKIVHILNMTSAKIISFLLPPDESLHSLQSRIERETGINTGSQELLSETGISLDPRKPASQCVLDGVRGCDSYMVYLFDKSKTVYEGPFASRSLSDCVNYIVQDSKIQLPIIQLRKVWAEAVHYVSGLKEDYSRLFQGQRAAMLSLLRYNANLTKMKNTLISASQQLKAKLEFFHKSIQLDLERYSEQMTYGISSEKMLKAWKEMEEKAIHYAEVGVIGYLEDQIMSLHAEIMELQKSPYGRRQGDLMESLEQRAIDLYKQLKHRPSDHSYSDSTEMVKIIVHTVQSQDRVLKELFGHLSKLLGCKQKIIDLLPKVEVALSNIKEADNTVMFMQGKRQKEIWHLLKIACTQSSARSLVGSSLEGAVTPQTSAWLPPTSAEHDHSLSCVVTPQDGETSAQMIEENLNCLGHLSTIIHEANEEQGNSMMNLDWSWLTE
The conditions noted are these: at 1 µM.

Assay [7] deals with T3, Inhibitor of nuclear factor kappa-B kinase subunit alpha (Homo sapiens). The conditions noted are these: at 10 µM.
In assay [8] the target is T4, Inhibitor of nuclear factor kappa-B kinase subunit beta (Homo sapiens) (UniProt O14920).
T4 sequence (whole entry): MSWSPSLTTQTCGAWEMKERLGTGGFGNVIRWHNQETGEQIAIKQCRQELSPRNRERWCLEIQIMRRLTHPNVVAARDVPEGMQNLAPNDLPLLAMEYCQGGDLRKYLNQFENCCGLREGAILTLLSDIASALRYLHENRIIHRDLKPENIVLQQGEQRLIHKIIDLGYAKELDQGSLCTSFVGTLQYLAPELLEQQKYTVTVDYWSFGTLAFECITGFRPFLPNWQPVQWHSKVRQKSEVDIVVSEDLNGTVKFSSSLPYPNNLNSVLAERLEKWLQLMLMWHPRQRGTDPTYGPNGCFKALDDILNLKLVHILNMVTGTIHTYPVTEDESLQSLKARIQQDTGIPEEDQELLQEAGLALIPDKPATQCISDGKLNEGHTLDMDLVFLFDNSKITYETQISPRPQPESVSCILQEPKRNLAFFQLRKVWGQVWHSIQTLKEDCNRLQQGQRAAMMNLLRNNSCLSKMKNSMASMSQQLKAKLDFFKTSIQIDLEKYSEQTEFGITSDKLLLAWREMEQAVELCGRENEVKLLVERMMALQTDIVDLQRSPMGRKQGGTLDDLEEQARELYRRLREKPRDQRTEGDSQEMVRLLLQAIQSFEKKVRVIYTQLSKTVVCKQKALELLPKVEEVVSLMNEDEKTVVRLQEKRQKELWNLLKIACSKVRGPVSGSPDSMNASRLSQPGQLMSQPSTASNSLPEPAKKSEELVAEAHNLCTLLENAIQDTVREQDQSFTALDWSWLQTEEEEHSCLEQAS
The conditions noted are these: at 1 µM.

For assay [9], the target named is T4, Inhibitor of nuclear factor kappa-B kinase subunit beta (Homo sapiens). The conditions noted are these: at 10 µM.
The target in assay [10] is Insulin receptor (Homo sapiens) (UniProt P06213). The note with it: at 1 µM.
Chain of Insulin receptor (Homo sapiens) (P06213 28-758 limits assumed): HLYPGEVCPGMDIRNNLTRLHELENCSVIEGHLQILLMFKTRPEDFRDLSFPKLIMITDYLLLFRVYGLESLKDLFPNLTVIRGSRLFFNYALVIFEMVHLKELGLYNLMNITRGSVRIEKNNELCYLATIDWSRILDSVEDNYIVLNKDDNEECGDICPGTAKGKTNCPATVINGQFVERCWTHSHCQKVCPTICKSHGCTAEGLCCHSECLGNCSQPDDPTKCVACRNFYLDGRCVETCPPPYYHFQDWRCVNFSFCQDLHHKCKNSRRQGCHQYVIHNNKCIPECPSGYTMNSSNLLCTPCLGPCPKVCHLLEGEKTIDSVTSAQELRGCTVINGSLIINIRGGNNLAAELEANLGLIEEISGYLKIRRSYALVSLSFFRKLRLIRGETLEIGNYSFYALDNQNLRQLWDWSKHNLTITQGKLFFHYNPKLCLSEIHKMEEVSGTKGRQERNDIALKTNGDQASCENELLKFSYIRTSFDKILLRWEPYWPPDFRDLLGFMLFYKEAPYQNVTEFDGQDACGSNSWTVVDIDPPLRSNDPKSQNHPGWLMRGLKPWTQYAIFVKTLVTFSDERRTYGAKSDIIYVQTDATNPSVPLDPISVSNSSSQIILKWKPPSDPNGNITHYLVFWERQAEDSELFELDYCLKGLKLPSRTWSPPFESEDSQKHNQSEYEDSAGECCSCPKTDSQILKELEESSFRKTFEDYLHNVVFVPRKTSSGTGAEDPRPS
Chain of Insulin receptor (Homo sapiens) (P06213 763-1382 limits assumed): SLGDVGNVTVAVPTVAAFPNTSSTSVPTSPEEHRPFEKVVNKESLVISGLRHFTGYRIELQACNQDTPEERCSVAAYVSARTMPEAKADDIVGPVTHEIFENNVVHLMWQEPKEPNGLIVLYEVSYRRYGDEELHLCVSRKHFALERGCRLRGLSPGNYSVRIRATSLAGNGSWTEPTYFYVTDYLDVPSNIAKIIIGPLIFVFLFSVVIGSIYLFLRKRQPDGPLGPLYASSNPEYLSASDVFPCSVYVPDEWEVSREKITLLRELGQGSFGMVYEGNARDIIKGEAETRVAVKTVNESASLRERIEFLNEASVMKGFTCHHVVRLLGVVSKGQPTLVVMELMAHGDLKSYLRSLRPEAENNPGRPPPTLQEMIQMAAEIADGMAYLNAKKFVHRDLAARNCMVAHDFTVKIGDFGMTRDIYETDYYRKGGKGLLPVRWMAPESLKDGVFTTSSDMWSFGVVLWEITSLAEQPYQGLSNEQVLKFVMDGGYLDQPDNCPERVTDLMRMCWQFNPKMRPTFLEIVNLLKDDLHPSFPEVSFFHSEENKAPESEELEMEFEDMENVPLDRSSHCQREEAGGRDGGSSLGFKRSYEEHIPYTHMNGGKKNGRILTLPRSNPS

Chain of Insulin-like growth factor 1 receptor (Homo sapiens) (P08069 31-736 limits assumed): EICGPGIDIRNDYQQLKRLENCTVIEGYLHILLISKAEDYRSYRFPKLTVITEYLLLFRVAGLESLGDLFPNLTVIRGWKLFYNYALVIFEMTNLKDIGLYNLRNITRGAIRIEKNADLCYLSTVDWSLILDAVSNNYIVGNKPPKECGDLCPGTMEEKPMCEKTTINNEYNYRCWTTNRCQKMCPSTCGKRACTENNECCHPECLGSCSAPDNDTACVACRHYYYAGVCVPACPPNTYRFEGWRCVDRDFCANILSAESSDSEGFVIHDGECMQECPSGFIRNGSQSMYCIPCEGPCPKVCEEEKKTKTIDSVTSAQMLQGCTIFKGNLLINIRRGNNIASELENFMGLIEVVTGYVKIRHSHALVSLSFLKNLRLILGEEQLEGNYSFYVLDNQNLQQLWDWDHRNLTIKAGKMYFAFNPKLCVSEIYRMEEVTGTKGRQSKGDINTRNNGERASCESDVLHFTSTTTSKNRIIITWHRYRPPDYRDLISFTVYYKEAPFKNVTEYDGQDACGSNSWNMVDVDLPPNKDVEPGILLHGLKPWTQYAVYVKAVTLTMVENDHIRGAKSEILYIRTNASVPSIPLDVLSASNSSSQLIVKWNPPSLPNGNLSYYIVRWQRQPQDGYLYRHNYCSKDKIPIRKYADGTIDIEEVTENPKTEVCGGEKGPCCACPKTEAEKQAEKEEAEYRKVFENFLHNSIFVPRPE
Chain of Insulin-like growth factor 1 receptor (Homo sapiens) (P08069 741-1367 limits assumed): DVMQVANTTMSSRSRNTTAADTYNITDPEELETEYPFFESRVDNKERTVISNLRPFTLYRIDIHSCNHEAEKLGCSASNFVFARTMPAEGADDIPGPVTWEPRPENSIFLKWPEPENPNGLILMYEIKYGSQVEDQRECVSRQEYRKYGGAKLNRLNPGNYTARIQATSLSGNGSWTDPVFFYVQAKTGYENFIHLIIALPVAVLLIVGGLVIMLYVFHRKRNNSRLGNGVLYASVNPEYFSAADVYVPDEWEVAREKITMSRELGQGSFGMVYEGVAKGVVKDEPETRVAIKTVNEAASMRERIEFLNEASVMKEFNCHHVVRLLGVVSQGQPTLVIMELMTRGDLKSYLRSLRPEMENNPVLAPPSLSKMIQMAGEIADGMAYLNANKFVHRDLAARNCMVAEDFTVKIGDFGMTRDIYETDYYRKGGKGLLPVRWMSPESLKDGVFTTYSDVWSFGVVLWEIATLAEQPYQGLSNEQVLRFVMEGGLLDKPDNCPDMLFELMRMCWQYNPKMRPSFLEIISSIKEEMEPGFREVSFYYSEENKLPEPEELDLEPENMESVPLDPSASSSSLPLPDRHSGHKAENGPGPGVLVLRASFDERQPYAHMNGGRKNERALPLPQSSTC

As for `CC(C)n1cnc2c(NCc3ccccc3)nc(NCCCO)nc21`, the residual activity in assay [1] turned out to be 66%; in [2] it was 93%; in assay [3], 81%; in assay [4], 90%; in [5], 87%; in [6] it was 116%. Further, the residual activity in [7] is 104%; in assay [8] it was 110%; in assay [9] it was 94%; in [10] it was 91%.
